The full ranking holds about 33,000 sequences; the median of “E-score (-0.5 to 0.5)” is about -8e-05, and the highest 2% start at about 0.23. For the sample, the highest values were picked, then their nearest neighbours and some sequences at random.
These sequences were tested against T1, Nrg2 (UniProt P38082) (assay: PBM E-score (8-mer binding enrichment) (E-score (-0.5 to 0.5)); higher = stronger / more preferred TF binding). Conditions: protein concentration: 100 nM; construct: GST-full length.
T1 sequence: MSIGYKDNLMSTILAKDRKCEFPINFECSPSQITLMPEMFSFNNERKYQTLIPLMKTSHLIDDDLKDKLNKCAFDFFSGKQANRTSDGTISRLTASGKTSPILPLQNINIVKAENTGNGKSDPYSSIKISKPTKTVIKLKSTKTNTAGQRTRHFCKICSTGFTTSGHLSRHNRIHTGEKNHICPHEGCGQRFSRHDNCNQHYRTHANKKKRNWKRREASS
Protocol: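 Universal 'all 10-mer' protein binding microarrays (Agilent AMADID 015681) probed with GST-tagged S. cerevisiae TFs (full-length or DBD) made by in vitro transcription/translation (PURExpress), about 100-200 nM. Bound TF was detected with fluorescent anti-GST. Each ungapped 8-mer (which stands for itself and its reverse complement) is scored by the PBM enrichment score (E-score), a modified Wilcoxon-Mann-Whitney statistic from -0.5 to +0.5, computed with the Universal PBM Analysis Suite. Scale: above 0.35 generally sequence-specific binding.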

Sequence	PBM E-score
GAAGAGAA	-0.0264
GATTCGAC	0.141
ATCGTGCC	-0.145
GATGCTCA	-0.12
CCTGGGTA	-0.159
CAACCGCG	0.271
ACTTTAAA	0.0738
CAAGAACA	0.007
AATTGGGT	0.26
TATCTCAA	0.267
GCTCCAAA	-0.202
ATTCATAG	0.155
CAGGGAAC	0.0728
CATACTAC	0.151
GACCCATA	0.118
ACTAGGAA	-0.094
AGGGACTC	-0.0325
CTCTGGTA	-0.0435
AAGGGATC	0.135
AACTACTG	0.0512
GTCACGGA	-0.00114
AATGCGCA	0.296

Sequence	PBM E-score
GTCGGAAA	0.234
AGTTTCAC	0.0923
AAAAGGCC	-0.197
GGTGAGAA	-0.0568
GGGGTCAC	-0.0806
ATTATTCC	0.0891
AAAATATA	0.00189
CACAGGGC	0.179
CCCCACCC	0.162
AACAGGGA	0.176
AGTCAGGA	0.0134
ATTATGCC	0.115
ATCGAAGA	0.193
CGCAACTA	0.244
GATACCCC	0.0656
ACGAGTAT	0.0482
CCCAGTCG	-0.143
GCAATAAA	0.269
ATACCGGA	-0.222
CCTCCTCC	-0.283
CAATACAC	0.0544
CACCTGTC	0.0208

Sequence	PBM E-score
CAAATATG	-0.0116
CCATAGTA	0.0238
ATTATGCG	0.266
CAGAGCTG	-0.0821
AACCTGTG	0.0227
AAGAATCC	0.0617
GGTCGCGA	0.242
CCTCGAGG	0.242
ATATATAA	0.24
CGCGCGCG	0.302
ATCAACCC	0.297
ATCGCATG	0.188
ATAATCAT	0.235
TCTTCTAA	-0.0126
ATTATACC	0.18
AAATTGTC	0.24
CCGCGAAA	0.0786
GCCGAAAC	-0.0148
TAATAACA	0.00017
TCTGCAAA	-0.0511
CCGCGGTA	0.119
CACCTGGG	-0.0933

Sequence	PBM E-score
GGGGCCCA	0.117
CTGTAGGA	0.0349
ATCCCTTA	0.0558
CTTTACTC	0.144
ATTAGTGC	0.23
CATAGTCG	-0.0054
ACCCTGAA	0.319
CAACCCTC	0.0136
GTAAATCA	0.24
AAGCGCTT	0.303
ATCTCGCC	0.0341
GGCATAGA	0.0809
AGGCAAGG	-0.259
CGAGACCC	0.263
GCATTGCC	-0.0164
CTCGGAGA	0.0113
CTCGGCAC	0.0273
ATTTCTCC	0.0443
ATCAACCA	0.0788
CCCTGACG	0.138
AATCTCAA	0.124
GAAGGCAC	0.0779

Sequence	PBM E-score
ATAATATA	0.268
GCTGCACC	-0.0621
GCTAACCA	-0.172
TAAACTAA	0.186
AACTGCAC	0.0736
AGTTTCAG	-0.0621
CTTAGAAC	0.0319
ACCCCTGC	0.066
ACCTTAGC	0.025
AGGACCCG	0.0935
CTTTCACC	-0.0112
TCACTACA	0.24
AACTGTCC	-0.0683
AAAATGGG	-0.0403
CCGCGCGC	0.236
GTGTAGAA	-0.191
TACTAATA	0.0648
CAAGCGCA	0.363
GACAGTGA	0.0197
CCATTTAA	-0.00324
CATTAGAA	0.0605

— the supplement of paper PMC3334620
